Here are results for three compounds from PubChem BioAssay (EPA / NIEHS).

Broadly, the AC50 is the concentration at which the activity in the assay is half-maximal.

Activity calls are given as the source filed them. How the source made its calls: active means hit-call score of the fitted dose curve at least 0.9, where 1 is the maximum; inactive means score below 0.9.

Holding throughout (details): mRNA level, 48 h; actives raise or lower the signal
Read-out in assay [1]: Cyclin D2 (CCND2), CCND2 (gene 894)
As to the kind of experiment: LTEA_HepaRG_CCND2: Life Technologies and Expression Analysis (LTEA) Assay for Cyclin D2 (CCND2) using HepaRG (AID 2283449).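 Further: CCND2 transcript measured by TaqMan qRT-PCR and normalised to three housekeeping genes.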 An outline of the steps:
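HepaRG, 48 h dosing, 8-pt half-log curve from 100 uM, 0.5% DMSO; duplicate wells. Readout: CCND2 transcript by microfluidic qRT-PCR, housekeeping-normalised; bidirectional fit vs DMSO baseline.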

Read-out in assay [2]: Cyclin Dependent Kinase Inhibitor 1A (CDKN1A), CDKN1A (gene 1026)
As to the kind of experiment: LTEA_HepaRG_CDKN1A: Life Technologies and Expression Analysis (LTEA) Assay for Cyclin Dependent Kinase Inhibitor 1A (CDKN1A) using HepaRG (AID 2283450). The procedure, abridged: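 Read-out is CDKN1A mRNA by TaqMan qRT-PCR, normalized to three housekeeping genes and fitted in both directions against the DMSO baseline. Human HepaRG cells were treated 48 h with test chemicals up to 100 uM in half-log steps, 0.5% DMSO.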

Read-out in assay [3]: Cyclin D1 (CCND1), CCND1 (gene 595)
As to the kind of experiment: LTEA_HepaRG_CCND1: Life Technologies and Expression Analysis (LTEA) Assay for Cyclin D1 (CCND1) using HepaRG (AID 2283451).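 On AC50: differentiated human HepaRG liver cells in serum-free induction medium; TaqMan qRT-PCR transcript level normalised to ACTB GAPDH and POLR2A housekeeping genes.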 The procedure, abridged: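 HepaRG plated 48 h, medium switched to serum-free induction medium, chemicals added in duplicate (top 100 uM, half-log steps, 0.5% DMSO) for 48 h, cells lysed, RNA measured by TaqMan qRT-PCR.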

Read-out in assay [4]: catalase (CAT), CAT (gene 847)
As to the kind of experiment: LTEA_HepaRG_CAT: Life Technologies and Expression Analysis (LTEA) Assay for catalase (CAT) using HepaRG (AID 2283452). The procedure, abridged:
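HepaRG cells in serum-free induction medium, 0.5% DMSO vehicle, exposed 48 h in duplicate over 8 half-log concentrations from 100 uM. CAT mRNA measured by qRT-PCR, normalized to ACTB, GAPDH, POLR2A; bidirectional fit versus DMSO.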

Read-out in assay [5]: flavin-containing dimethylaniline monooxygenases 3 (FMO3), FMO3 (gene 2328)
As to the kind of experiment: LTEA_HepaRG_FMO3: Life Technologies and Expression Analysis (LTEA) Assay for flavin-containing dimethylaniline monooxygenases 3 (FMO3) using HepaRG (AID 2283453).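 On AC50: differentiated human HepaRG liver cells in serum-free induction medium.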 The procedure, abridged: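 Eight-point concentration-response in serum-free HepaRG cultures (top 100 uM, 0.5% DMSO, 48 h). Read-out: FMO3 mRNA level normalized to three endogenous control genes, fitted bidirectionally versus vehicle.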

Read-out in assay [6]: Cytochrome P450 (CYP1A1), CYP1A1 (gene 1543)
As to the kind of experiment: LTEA_HepaRG_CYP1A1: Life Technologies and Expression Analysis (LTEA) Assay for Cytochrome P450 (CYP1A1) using HepaRG (AID 2283454). An outline of the steps:
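HepaRG, 48 h post-plating switched to serum-free induction medium; 8-pt conc-response (top 100 uM, half-log, 0.5% DMSO), duplicates, 48 h. Lysis in RLT, TaqMan qRT-PCR for CYP1A1; gain or loss vs DMSO.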

Read-out in assay [7]: CFLAR gene, CFLAR (gene 8837)
As to the kind of experiment: LTEA_HepaRG_CFLAR: Life Technologies and Expression Analysis (LTEA) Assay for CFLAR gene using HepaRG (AID 2283455). An outline of the steps: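 qRT-PCR read-out (Fluidigm/TaqMan) of CFLAR mRNA, normalized to three housekeeping genes, in differentiated human HepaRG cells after 48 h chemical exposure; 8-point half-log series from 100 uM in 0.5% DMSO; bidirectional curve fitting versus DMSO.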

Read-out in assay [8]: Forkhead box O1 (FOXO1), FOXO1 (gene 2308)
As to the kind of experiment: LTEA_HepaRG_FOXO1: Life Technologies and Expression Analysis (LTEA) Assay for Forkhead box O1 (FOXO1) using HepaRG (AID 2283456). An outline of the steps: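 HepaRG, 48 h exposure, 8-pt half-log series from 100 uM in 0.5% DMSO, duplicates; Fluidigm qRT-PCR mRNA, housekeeping-normalised; bidirectional fit vs DMSO baseline.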

Read-out in assay [9]: growth arrest and DNA damage 45 (GADD45A), GADD45A (gene 1647)
As to the kind of experiment: LTEA_HepaRG_GADD45A: Life Technologies and Expression Analysis (LTEA) Assay for growth arrest and DNA damage 45 (GADD45A) using HepaRG (AID 2283458). The procedure, abridged:
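HepaRG, 48 h exposure, 8 conc. (top 100 uM, half-log steps), 0.5% DMSO vehicle, duplicates. Read-out: qRT-PCR mRNA level, housekeeping-normalized (ACTB/GAPDH/POLR2A). Curves fit bidirectionally vs DMSO baseline.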

Read-out in assay [10]: Forkhead box O3 (FOXO3), FOXO3 (gene 2309)
As to the kind of experiment: LTEA_HepaRG_FOXO3: Life Technologies and Expression Analysis (LTEA) Assay for Forkhead box O3 (FOXO3) using HepaRG (AID 2283459). The procedure, abridged:
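qRT-PCR readout of FOXO3 transcript, normalized to three housekeeping genes (ACTB, GAPDH, POLR2A); gain or loss fitted against 0.5% DMSO vehicle. HepaRG cells, 48 h chemical exposure, 8-point half-log series, top 100 uM.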

Read-out in assay [11]: ABC Transporter (ABCB1), ABCB1 (gene 5243)
As to the kind of experiment: LTEA_HepaRG_ABCB1: Life Technologies and Expression Analysis (LTEA) Assay for ABC Transporter (ABCB1) using HepaRG (AID 2283460). The procedure, abridged:
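HepaRG, 48 h exposure, 8-pt half-log series from 100 uM, 0.5% DMSO vehicle, duplicates. Readout: ABCB1 transcript by Fluidigm TaqMan qRT-PCR, housekeeping-normalized; bidirectional curve fit vs DMSO baseline.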

Read-out in assay [12]: growth arrest and DNA damage 45 (GADD45B), GADD45B (gene 4616)
As to the kind of experiment: LTEA_HepaRG_GADD45B: Life Technologies and Expression Analysis (LTEA) Assay for growth arrest and DNA damage 45 (GADD45B) using HepaRG (AID 2283461). The procedure, abridged: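 HepaRG, ~100,000 cells/well, 48 h plating; serum-free induction medium; cpd 100 uM top, half-log x8, 0.5% DMSO, duplicate, 48 h; lysis in RLT, RNA isolation, qRT-PCR; norm ACTB/GAPDH/POLR2A; bidirectional fit vs DMSO.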

Read-out in assay [13]: ABC Transporter (ABCC3), ABCC3 (gene 8714)
As to the kind of experiment: LTEA_HepaRG_ABCC3: Life Technologies and Expression Analysis (LTEA) Assay for ABC Transporter (ABCC3) using HepaRG (AID 2283462). The procedure, abridged: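 Human HepaRG, 48 h dosing, 8-pt half-log series from 100 uM, 0.5% DMSO vehicle, duplicates. ABCC3 mRNA by TaqMan qRT-PCR, housekeeping-normalized; bidirectional curve fit vs DMSO.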

Read-out in assay [14]: ABC Transporter (ABCB11), ABCB11 (gene 8647)
As to the kind of experiment: LTEA_HepaRG_ABCB11: Life Technologies and Expression Analysis (LTEA) Assay for ABC Transporter (ABCB11) using HepaRG (AID 2283463). An outline of the steps:
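HepaRG, 48 h exposure, 8-pt half-log CRC top 100 uM, 0.5% DMSO vehicle, duplicates. Readout: TaqMan qRT-PCR of ABCB11 mRNA, housekeeping-normalized (ACTB/GAPDH/POLR2A). Bidirectional fit vs DMSO baseline.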

Read-out in assay [15]: ABC Transporter (ABCC2), ABCC2 (gene 1244)
As to the kind of experiment: LTEA_HepaRG_ABCC2: Life Technologies and Expression Analysis (LTEA) Assay for ABC Transporter (ABCC2) using HepaRG (AID 2283464). An outline of the steps:
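HepaRG, 48 h post-plating; serum-free induction medium; cpd 8-pt, 100 uM top, half-log, 0.5% DMSO, duplicate, 48 h. Readout: ABCC2 mRNA by qRT-PCR, norm. ACTB/GAPDH/POLR2A. Bidirectional fit vs DMSO baseline.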

Read-out in assay [16]: Broad substrate specificity ATP-binding cassette transporter ABCG2 (Homo sapiens) (UniProt Q9UNQ0)
As to the kind of experiment: LTEA_HepaRG_ABCG2: Life Technologies and Expression Analysis (LTEA) Assay for ABC Transporter (ABCG2) using HepaRG (AID 2283465). The procedure, abridged:
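HepaRG, 48 h exposure, 8-pt half-log series from 100 uM, 0.5% DMSO vehicle, duplicates. Readout: ABCG2 transcript by qRT-PCR (Fluidigm array), housekeeping-normalized; bidirectional curve fit relative to DMSO baseline.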

Read-out in assay [17]: ATP-citrate lyase (ACLY), ACLY (gene 47)
As to the kind of experiment: LTEA_HepaRG_ACLY: Life Technologies and Expression Analysis (LTEA) Assay for ATP-citrate lyase (ACLY) using HepaRG (AID 2283466). The procedure, abridged: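 qRT-PCR readout of ACLY transcript after 48 h chemical treatment of HepaRG cells; expression normalized to three housekeeping genes. Eight-point half-log series, highest 100 uM, 0.5% DMSO vehicle. Gain or loss fitted against DMSO baseline.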

Read-out in assay [18]: Alkaline Phosphatase, Placental (ALPP) gene, ALPP (gene 250)
As to the kind of experiment: LTEA_HepaRG_ALPP: Life Technologies and Expression Analysis (LTEA) Assay for Alkaline Phosphatase, Placental (ALPP) gene using HepaRG (AID 2283468). The procedure, abridged:
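HepaRG, 48 h plating then 48 h dosing, serum-free induction medium, 0.5% DMSO. 8 conc, half-log, max 100 uM, duplicates. Endpoint: ALPP transcript by qRT-PCR, housekeeping-normalized; gain or loss fitted vs DMSO.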

Read-out in assay [19]: Peroxisomal acyl-coenzyme A oxidase 1 (ACOX1) gene, ACOX1 (gene 51)
As to the kind of experiment: LTEA_HepaRG_ACOX1: Life Technologies and Expression Analysis (LTEA) Assay for Peroxisomal acyl-coenzyme A oxidase 1 (ACOX1) gene using HepaRG (AID 2283467). The procedure, abridged:
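HepaRG, 48 h chemical exposure, 8-pt half-log series from 100 uM top, 0.5% DMSO vehicle, duplicates. Readout: ACOX1 mRNA by Fluidigm qRT-PCR, housekeeping-normalized; bidirectional fit vs DMSO baseline.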

Chain of Broad substrate specificity ATP-binding cassette transporter ABCG2 (Homo sapiens) (Q9UNQ0 whole entry, looked up): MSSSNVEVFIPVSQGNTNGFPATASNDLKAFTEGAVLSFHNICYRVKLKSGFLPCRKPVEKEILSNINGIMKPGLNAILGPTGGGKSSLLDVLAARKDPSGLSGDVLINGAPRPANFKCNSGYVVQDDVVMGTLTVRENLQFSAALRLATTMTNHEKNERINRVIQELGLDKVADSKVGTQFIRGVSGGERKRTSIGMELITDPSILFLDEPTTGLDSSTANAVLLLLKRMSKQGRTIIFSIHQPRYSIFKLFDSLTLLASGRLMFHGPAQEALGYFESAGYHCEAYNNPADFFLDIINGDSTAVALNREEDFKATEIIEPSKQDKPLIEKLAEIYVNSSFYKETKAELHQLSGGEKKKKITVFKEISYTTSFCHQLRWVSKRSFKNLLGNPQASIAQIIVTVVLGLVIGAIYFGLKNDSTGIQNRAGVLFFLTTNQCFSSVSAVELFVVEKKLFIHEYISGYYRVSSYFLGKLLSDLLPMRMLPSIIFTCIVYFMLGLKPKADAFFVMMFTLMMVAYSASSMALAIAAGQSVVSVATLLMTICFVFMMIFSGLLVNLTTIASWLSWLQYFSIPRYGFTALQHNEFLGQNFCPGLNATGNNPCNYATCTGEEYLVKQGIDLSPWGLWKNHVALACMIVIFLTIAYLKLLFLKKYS

On to `CC1(C)C(C=C(Cl)Cl)C1C(=O)OCc1cccc(Oc2ccccc2)c1` (stereo not given), for which the result in assay [1], in [2], in assay [3], in [4], in assay [5] and in assay [7] was inactive. Also, the compound was classed as inactive in assay [8], in assay [9], in assay [10], in assay [11], in assay [12] and in [13]. Besides, the call in assay [14], in assay [15], in [16], in [17] and in assay [18] was inactive. Besides, in assay [6], the concentration at half-maximal activity (AC50) was 35.9 µM (active).

For `S=C([S-])NCCNC(=S)[S-].[Mn+2]`, the compound was called inactive in assay [1], in [2], in [16] and in [18]. Also, the AC50 in assay [3] is 0.485 µM (active); in assay [4], 2.97 µM (active); in assay [5], 5.71 µM (active); in [6], 8.74 µM (active); in assay [7] it was 3.43 µM (active); in assay [8], 9.26 µM (active). The AC50 in [9] was 5.52 µM (active); in assay [10] it was 3.51 µM (active); in [11], 3.47 µM (active); in [12] it was 5.56 µM (active); in assay [13], 2.06 µM (active); in assay [14], 1.85 µM (active). In addition, the AC50 in [15] was 2.87 µM (active); in assay [17], 0.871 µM (active).

As to `CCCCOC(=O)[C@@H](C)Oc1ccc(Oc2ccc(C(F)(F)F)cn2)cc1`, the result in assay [1], in assay [2], in assay [3], in [4], in [5] and in assay [7] was inactive. For the same compound, the outcome in [8], in assay [9], in assay [10], in [11], in assay [12] and in assay [13] was inactive. Moreover, the outcome in [15], in [16], in [17], in assay [19] and in assay [18] was inactive. Also, the results for the AC50 in assay [6] and in assay [14] were 50.2 µM (active) and 20.6 µM (active), respectively.
